This is an account of results in the supplement of paper PMC10338343.

± gives the standard deviation.

One assay relates to MILI (PIWIL2) piRISC loaded with L1MC piRNA (26 nt). Description: pre-steady-state target cleavage rate (min^-1); guide: L1MC piRNA 5'p-UAACUAAAUACUAUGCAAGCUGUAGG; MIWI and MILI are mouse PIWI proteins and EfPiwi is from a freshwater sponge; tags in brackets are library labels; higher = faster piRNA-guided slicing of the target. The note with it: auxiliary factor: 500 nM mouse GTSF1. In a few lines: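 Using HEPES–potassium acetate buffer at 33 °C, 1 nM active affinity-purified piRISC with a single synthetic guide was mixed with 0.1 nM transcribed, DNA-blocked target RNA library for 0–8 or 0–960 min, with or without 500 nM GTSF1 partner protein. Uncleaved targets were sequenced and normalised to depth and to weakly complementary targets, and three trials were pooled with k3 capped at 0.0001 min^-1. A burst-and-steady-state fit gave the pre-steady-state cleavage rate.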
Take UCCUGGUACAGCUUGCUUAGUAUUUAGUAA: the “pre-steady-state target cleavage rate” value was determined as 0.244 ± 0.03.
Turning to UCCUCCUACAGCUUGGAUAGUAUAUAGUUA, the “pre-steady-state target cleavage rate” value was determined as 0.195 ± 0.022.
On the same count and under the same terms, the value for UCCUGGAACAGCUUGCAAAGUAUUAAGUUA was 0.0867 ± 0.015; that for UCCUGGAACAGCUUGCAUAGUAUGUUAGUUA was 0.243 ± 0.046.
The same measure, in the same setting: the result for UCCUCCUACAGCUUGCAUAGUAUAUUGUUA reads 0.128 ± 0.019.
On the same count and under the same terms, the result for UCCUGGUACAGCUUUCAUAGUAUUUAGUUA reads 0.22 ± 0.042; that for “UCCUGGAUGUGCUUGCAUAGUAUUUAGUUU [g2:g20:cont:t1U]”, 0.158 ± 0.016; that for UCCUGGUACAGCUUGCAUAGUUUUUAGUAA, 0.0656 ± 0.014.
As for UCCUCCAUACAGCUUGCAUAGUAUUUAGUUA, the “pre-steady-state target cleavage rate” value was 0.171 ± 0.021.
On to UCCUCCAUCAGCUUGCAUAGUAUUUAGUAA, for which the “pre-steady-state target cleavage rate” value was 0.165 ± 0.024.
For UCCUGGUACAGCAUGCAUAGUAUUUAGUAA, the “pre-steady-state target cleavage rate” value amounted to 0.163 ± 0.02.
Turning to UCCUGCUACAGCUUGCACAGUAUUUAGUUA, the “pre-steady-state target cleavage rate” value stood at 0.157 ± 0.015.
Same read-out and setting: the result for UCCUGGUACAGGUUGCAAAGUAUUUAGUUA reads 0.117 ± 0.012; that for UCCUGGAUCUGCUUGCAUAGUAUUUAGUAA, 0.22 ± 0.014; that for UCCUGGAUGUCGAUGCAUAGUACUUAGUUA, 0.025 ± 0.0066.
In the case of UCCUGGAUGUCCUCGCAUAGUAUUUAGUUA, the “pre-steady-state target cleavage rate” value worked out at 0.0711 ± 0.01.

The assay is the same for the next values; noted with them: auxiliary factor: none (no GTSF1).
Take UCCUGGUACAGCUUGCAUAGUACUUAGUUA: the “pre-steady-state target cleavage rate” value is 0.00401 ± 0.0032.
On the same count and under the same terms, the result for UCCUGCUACUGCUUGGAUAGUAUUUAGUUA reads 0.00763 ± 0.0018; that for UCCUGGAUGUGCUGCAUAGUAUUUAGUUA, 0.00895 ± 0.0024; that for UCCUGGAUGUGACUUGCAUAGUAUUUAGUUA, 0.00737 ± 0.0028.
Consider UCCUGGUAGUGCUUGCAUAGUAUUUAGUAA, for which the “pre-steady-state target cleavage rate” value stood at 0.00505 ± 0.0031.
Still for that read-out and setting: the result for UCCUGGAACUGCUUGCAUAGUAUUUAGUAA reads 0.00419 ± 0.0025; that for UCCUCCUACACCAUGCAUAGUAUUUAGUUA, 0.00814 ± 0.0024; that for UCCUGGAUGUGCUUGCAUAGUAUUUAAGUUA, 0.00961 ± 0.0032.
Same read-out and setting: the value for UCCUGGUACAGCAUUGCAUAGUAUUUAGUUA was 0.0159 ± 0.0049; that for UCCUGGAUGUCGUUUGCAUAGUAUUUAGUUA was 0.00976 ± 0.0036; that for UCCUGGUACAGCUUGCAAGUAUUUAGUUA was 0.00636 ± 0.0022.
On the same count and under the same terms, the result for UCCUGGAUCAGCUAGCAUAGUAUUUAGUAA reads 0.00665 ± 0.0023; that for UCCUGGAUCAGCUUGCAUGGUAUUUAGUUA, 0.011 ± 0.0027; that for UCCUGGAACAGCUUGUAUAGUAUUUAGUUA, 0.00685 ± 0.0022.
On to UCCUCCUACAGCUAGCUUAGUAUUUAGUUA, for which the “pre-steady-state target cleavage rate” value was 0.00491 ± 0.0019.
As to UCCUGGUAGAGCUUGCUUAGUAUUUAGUUA, the “pre-steady-state target cleavage rate” value was 0.00793 ± 0.0029.
Consider UCCUGCUACAGCUAGGAUAGUAUUUAGUUA, for which the “pre-steady-state target cleavage rate” value turned out to be 0.00677 ± 0.0024.
Same read-out and setting: the value for UCCUGGAUGUGCUUGCAUAGUCUUUAGUUA was 0.00463 ± 0.0025; that for UCCUCCUUGUGCUUGCAUAGUAUUUAGUUA was 0.00963 ± 0.002; that for UCCUGGAACAGCUGUGCAUAGUAUUUAGUUA was 0.00954 ± 0.0024.
Still for that read-out and setting: the result for UCCUGGUUCAGCUUGCAUAGUUUUUAGUUA reads 0.0081 ± 0.0027; that for UCCUGGUACUGGUUGCAUAGUAUUUAGUUA, 0.0125 ± 0.0045.
Still for that read-out and setting: the result for UCCUGGAUCAGCUUGCUUAGUAUUAAGUUA reads 0.00516 ± 0.0021; that for UCCUCCUACAGCUUGCAUAGAUUUUAGUUA, 0.00358 ± 0.002; that for UCCUGGUACAGCUUGCUUAGUAUUUAGUAA, 0.00308 ± 0.0025.
For the sequence UCCUCCUACAGCUUGGAUAGUAUAUAGUUA, the “pre-steady-state target cleavage rate” value turned out to be 0.0033 ± 0.0023.
On the same count and under the same terms, the value for UCCUGGAACAGCUUGCAAAGUAUUAAGUUA was 0.00516 ± 0.0022; that for UCCUGGAACAGCUUGCAUAGUAUGUUAGUUA was 0.0048 ± 0.0027.
The same measure, in the same setting: the result for UCCUCCUACAGCUUGCAUAGUAUAUUGUUA reads 0.00269 ± 0.0025; that for UCCUGGUACAGCUUUCAUAGUAUUUAGUUA, 0.0103 ± 0.0032.
With “UCCUGGAUGUGCUUGCAUAGUAUUUAGUUU [g2:g20:cont:t1U]”, the “pre-steady-state target cleavage rate” value worked out at 0.0103 ± 0.0037.
On the same count and under the same terms, the result for UCCUGGUACAGCUUGCAUAGUUUUUAGUAA reads 0.00501 ± 0.0027.
On the same count and under the same terms, the value for UCCUCCAUACAGCUUGCAUAGUAUUUAGUUA was 0.00652 ± 0.002.
For UCCUCCAUCAGCUUGCAUAGUAUUUAGUAA, the “pre-steady-state target cleavage rate” value was found to be 0.00315 ± 0.0022.
Take UCCUGGUACAGCAUGCAUAGUAUUUAGUAA: the “pre-steady-state target cleavage rate” value was 0.00467 ± 0.0031.
Same read-out and setting: the value for UCCUGCUACAGCUUGCACAGUAUUUAGUUA was 0.00803 ± 0.0023.
On the same count and under the same terms, the result for UCCUGGUACAGGUUGCAAAGUAUUUAGUUA reads 0.0143 ± 0.0038; that for UCCUGGAUCUGCUUGCAUAGUAUUUAGUAA, 0.00457 ± 0.0021; that for UCCUGGAUGUCGAUGCAUAGUACUUAGUUA, 0.0058 ± 0.0019.
In the case of UCCUGGAUGUCCUCGCAUAGUAUUUAGUUA, the “pre-steady-state target cleavage rate” value worked out at 0.00777 ± 0.0022.
